The nature of assay [1]: NCI Yeast Anticancer Drug Screen. Data for the rad50 strain (AID 155).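 Further: 0% = growth of vehicle-only cultures of the same strain.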 The note with it: S. cerevisiae rad50 strain growth inhibition, stronger effect = higher value. Put shortly:
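Vehicle-treated cultures provide the reference for the growth inhibition reported for compound-exposed, repair-deficient yeast.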

Assay [2] in a line: NCI Yeast Anticancer Drug Screen. Data for the mec2-1 strain (AID 157). The note with it: S. cerevisiae mec2-1 strain, stronger effect = higher value. Put shortly: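 Vehicle-treated cultures served as reference for growth inhibition of compound-exposed mec2-1 yeast.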
A short description of assay [3]: NCI Yeast Anticancer Drug Screen. Data for the sgs1 mgt1 strain (AID 161).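 Further: 0% = growth of cultures given vehicle only.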 The note with it: S. cerevisiae sgs1 mgt1 strain, stronger effect = higher value. Put shortly: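 Test agents were incubated with a DNA-repair-mutant yeast strain. Growth was then read and compared against vehicle-treated controls.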
Assay [4] in a line: NCI Yeast Anticancer Drug Screen. Data for the cln2 rad14 strain (AID 165).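 Further: 0% = growth equal to vehicle treated cultures.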 The note with it: S. cerevisiae cln2 rad14 strain, stronger effect = higher value. In outline: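 Each compound was tested on cln2 rad14 yeast. Inhibition of growth was calculated against vehicle-exposed controls.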
Assay [5] in a line: NCI Yeast Anticancer Drug Screen. Data for the bub3 strain (AID 167). The note with it: S. cerevisiae bub3 mutant strain, stronger effect = higher value. Put shortly:
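Mutant yeast screening strain plus compound; vehicle-treated cultures serve as the 0% inhibition reference.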

Assay [6] can be described thus: NCI Yeast Anticancer Drug Screen. Data for the mlh1 rad18 strain (AID 175). The note with it: S. cerevisiae mlh1 rad18 strain growth inhibition, stronger effect = higher value. In outline: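 Vehicle-treated cultures served as the reference for growth inhibition in a yeast strain carrying DNA damage repair alterations exposed to each compound.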
Where [7] appears, read: at 5.0 µM (retest, dose inferred, filed as 0.5).
Setting [8] is: at 50.0 µM (retest, dose inferred, filed as 5.0).

Here are results for ten molecules from PubChem BioAssay (NCI).

Compounds without any hit were thinned out: in the full panel of roughly 79,000, 15% have a hit. A number with no mark means an inactive call. Activity calls are given as the source filed them. No stated cut-off is given here; in the data, active means growth inhibition above about 70%; inactive means the rest. Where a SMILES comes first, the peptide text is derived from it. [ ]: non-standard residue; d: D form. ξ: configuration not given here. ξD = NC(CC(=O)O)C(=O)O

Consider `Cn1ccc(=Nc2ccc(NC(=O)c3ccc(N=c4ccn(C)c5ccc([N+](=O)[O-])cc45)cc3)cc2)cc1`, for which the growth inhibition in assay [1] (setting [7]) was 86% (active); in assay [1] (setting [8]) it was 98% (active); in assay [1] (at 50.0 µM), 79.7% (active); in assay [2] (setting [7]) it was 80% (active); in assay [2] (setting [8]) it was 98% (active); in assay [2] (at 50.0 µM), 87.4% (active). Moreover, the growth inhibition was 92% (active) in assay [3] (setting [7]); 98% (active) in assay [3] (setting [8]); 87.3% (active) in assay [3] (at 50.0 µM); 83% (active) in assay [4] (setting [7]); 96% (active) in assay [4] (setting [8]); 76.6% (active) in assay [4] (at 50.0 µM). Moreover, the growth inhibition was 93% (active) in assay [5] (setting [7]); 99% (active) in assay [5] (setting [8]); 87.5% (active) in assay [5] (at 50.0 µM); 72% (active) in assay [6] (setting [7]); 95% (active) in assay [6] (setting [8]); 84.8% (active) in assay [6] (at 50.0 µM).
In the case of `Cc1cc(N/N=C/c2ccccn2)nc2ccccc12`, the growth inhibition is 20% in assay [1] (setting [7]); 94% (active) in assay [1] (setting [8]); 88.7% (active) in assay [1] (at 50.0 µM); 7% in assay [2] (setting [7]); 95% (active) in assay [2] (setting [8]); 92.3% (active) in assay [2] (at 50.0 µM). Further, the growth inhibition in assay [3] (setting [7]) is 21%; in assay [3] (setting [8]), 95% (active); in assay [3] (at 50.0 µM), 89.8% (active); in assay [4] (setting [7]) it was 22%; in assay [4] (setting [8]) it was 93% (active); in assay [4] (at 50.0 µM) it was 83.9% (active). Also, the growth inhibition in assay [5] (setting [7]) is 8%; in assay [5] (setting [8]), 98% (active); in assay [5] (at 50.0 µM) it was 85.7% (active); in assay [6] (setting [7]) it was 11%; in assay [6] (setting [8]) it was 95% (active); in assay [6] (at 50.0 µM) it was 90% (active).
On to `O=C(/C=C/c1ccccc1)c1ccccc1O`, for which the growth inhibition is 9% in assay [1] (setting [7]); 78% (active) in assay [1] (setting [8]); 98.5% (active) in assay [1] (at 50.0 µM); 4% in assay [2] (setting [7]); 49% in assay [2] (setting [8]); 99.2% (active) in assay [2] (at 50.0 µM). Also, the growth inhibition in assay [3] (setting [7]) was 4%; in assay [3] (setting [8]) it was 55%; in assay [3] (at 50.0 µM), 46%; in assay [4] (setting [7]), 2%; in assay [4] (setting [8]), 40%; in assay [4] (at 50.0 µM) it was 53.6%. The growth inhibition in assay [5] (setting [7]) was 1%; in assay [5] (setting [8]), 80% (active); in assay [5] (at 50.0 µM), 49.1%; in assay [6] (setting [7]) it was 1%; in assay [6] (setting [8]) it was 78% (active); in assay [6] (at 50.0 µM), 45.6%.
As for `O=Nc1ccc2ccccc2c1O`, the growth inhibition was -3% in assay [1] (setting [7]); 64% in assay [1] (setting [8]); 85.7% (active) in assay [1] (at 50.0 µM); 3% in assay [2] (setting [7]); 88% (active) in assay [2] (setting [8]); 89.8% (active) in assay [2] (at 50.0 µM). Besides, the growth inhibition in assay [3] (setting [7]) is -6%; in assay [3] (setting [8]), 37%; in assay [3] (at 50.0 µM), 86.8% (active); in assay [4] (setting [7]) it was 25%; in assay [4] (setting [8]), 63%; in assay [4] (at 50.0 µM) it was 58.5%. Further, the growth inhibition in assay [5] (setting [7]) is 3%; in assay [5] (setting [8]) it was 93% (active); in assay [5] (at 50.0 µM) it was 89.5% (active); in assay [6] (setting [7]), 14%; in assay [6] (setting [8]), 93% (active); in assay [6] (at 50.0 µM), 84% (active).
Take `Clc1ccc(Cc2nc3ccccc3s2)cc1`: the growth inhibition in assay [1] (setting [7]) is -5%; in assay [1] (setting [8]), 99% (active); in assay [1] (at 50.0 µM), 99.2% (active); in assay [2] (setting [7]), 33%; in assay [2] (setting [8]) it was 99% (active); in assay [2] (at 50.0 µM) it was 99.5% (active). Moreover, the growth inhibition is 47% in assay [3] (setting [7]); 99% (active) in assay [3] (setting [8]); 99.5% (active) in assay [3] (at 50.0 µM); 16% in assay [4] (setting [7]); 99% (active) in assay [4] (setting [8]); 97.3% (active) in assay [4] (at 50.0 µM). In addition, the growth inhibition in assay [5] (setting [7]) was 38%; in assay [5] (setting [8]) it was 99% (active); in assay [5] (at 50.0 µM), 99% (active); in assay [6] (setting [7]) it was 29%; in assay [6] (setting [8]) it was 99% (active); in assay [6] (at 50.0 µM) it was 99.3% (active).
In the case of `COc1ccc(Nc2nc3ccc(C(F)(F)F)cc3nc2C(=O)O)cc1`, the growth inhibition was 10% in assay [1] (setting [7]); 51% in assay [1] (setting [8]); 30.6% in assay [1] (at 50.0 µM); 13% in assay [2] (setting [7]); 46% in assay [2] (setting [8]); 42.9% in assay [2] (at 50.0 µM). Moreover, the growth inhibition in assay [3] (setting [7]) was 21%; in assay [3] (setting [8]) it was 22%; in assay [3] (at 50.0 µM), 40.6%; in assay [4] (setting [7]), 31%; in assay [4] (setting [8]) it was 37%; in assay [4] (at 50.0 µM), 68.3%. Besides, the growth inhibition is 7% in assay [5] (setting [7]); 12% in assay [5] (setting [8]); 60.5% in assay [5] (at 50.0 µM); 9% in assay [6] (setting [7]); 48% in assay [6] (setting [8]); 54.5% in assay [6] (at 50.0 µM).
`CCOc1ccc2c(c1)/C(=C\C=C\C1CC(C)C3CC(OCC)CCC3N1CC)CC(C)N2CC` (stereo not given): the growth inhibition in assay [1] (setting [7]) was -7%; in assay [1] (setting [8]), 85% (active); in assay [1] (at 50.0 µM) it was 28.6%; in assay [2] (setting [7]), -1%; in assay [2] (setting [8]), 88% (active); in assay [2] (at 50.0 µM) it was 88.2% (active). The growth inhibition in assay [3] (setting [7]) was -10%; in assay [3] (setting [8]), 92% (active); in assay [3] (at 50.0 µM) it was 33.9%; in assay [4] (setting [7]), 0%; in assay [4] (setting [8]) it was 83% (active); in assay [4] (at 50.0 µM) it was 83% (active). In addition, the growth inhibition in assay [5] (setting [7]) was 4%; in assay [5] (setting [8]), 82% (active); in assay [5] (at 50.0 µM), 83.7% (active); in assay [6] (setting [7]) it was 0%; in assay [6] (setting [8]), 86% (active); in assay [6] (at 50.0 µM), 81.5% (active).
As for `O=C1C=CC(O)=CC1=P(c1ccccc1)(c1ccccc1)c1ccccc1`, the growth inhibition in assay [1] (setting [7]) is 2%; in assay [1] (setting [8]) it was 11%; in assay [1] (at 50.0 µM) it was 48.1%; in assay [2] (setting [7]), -1%; in assay [2] (setting [8]) it was 6%; in assay [2] (at 50.0 µM), -8.55%. Also, the growth inhibition in assay [3] (setting [7]) was -1%; in assay [3] (setting [8]), 2%; in assay [3] (at 50.0 µM), 47.5%; in assay [4] (setting [7]), -2%; in assay [4] (setting [8]), -3%; in assay [4] (at 50.0 µM) it was 7.4%. For the same molecule, the growth inhibition in assay [5] (setting [7]) is -4%; in assay [5] (setting [8]), 2%; in assay [5] (at 50.0 µM), 25.9%; in assay [6] (setting [7]), 3%; in assay [6] (setting [8]), 8%; in assay [6] (at 50.0 µM) it was 34.5%.
In the case of `NCC(=O)NC(CC(=O)O)C(=O)O` (stereo not given) (H-Gly-[ξD]-OH), the growth inhibition is -1% in assay [1] (setting [7]); 10% in assay [1] (setting [8]); 12.7% in assay [1] (at 50.0 µM); -6% in assay [2] (setting [7]); -12% in assay [2] (setting [8]); 9.15% in assay [2] (at 50.0 µM). The growth inhibition is -10% in assay [3] (setting [7]); 20% in assay [3] (setting [8]); 13.2% in assay [3] (at 50.0 µM); -2% in assay [4] (setting [7]); 14% in assay [4] (setting [8]); 1.05% in assay [4] (at 50.0 µM). Moreover, the growth inhibition in assay [5] (setting [7]) was 9%; in assay [5] (setting [8]), 9%; in assay [5] (at 50.0 µM), 8.05%; in assay [6] (setting [7]), 8%; in assay [6] (setting [8]) it was 16%; in assay [6] (at 50.0 µM), 32.2%.
Consider `CN(C)c1ccc(/C=C/c2cc[n+](C)c(/C=C/c3ccc(N(C)C)cc3)c2)cc1`, for which the growth inhibition is 98% (active) in assay [1] (setting [7]); 96% (active) in assay [1] (setting [8]); 91% (active) in assay [1] (at 50.0 µM); 100% (active) in assay [2] (setting [7]); 95% (active) in assay [2] (setting [8]); 93.3% (active) in assay [2] (at 50.0 µM). The growth inhibition in assay [3] (setting [7]) was 98% (active); in assay [3] (setting [8]), 93% (active); in assay [3] (at 50.0 µM), 93.2% (active); in assay [4] (setting [7]), 99% (active); in assay [4] (setting [8]) it was 97% (active); in assay [4] (at 50.0 µM), 92.8% (active). The growth inhibition in assay [5] (setting [7]) is 96% (active); in assay [5] (setting [8]) it was 95% (active); in assay [5] (at 50.0 µM), 91.8% (active); in assay [6] (setting [7]), 100% (active); in assay [6] (setting [8]), 96% (active); in assay [6] (at 50.0 µM), 91% (active).
